Assay results: PubChem BioAssay AID1508625 (Wald Lab, School of Medicine, Case Western Reserve …, 2021)

experiment: enhancers of NK cell killing of ovarian tumor cells, primary screen, imaging, OVCAR3, primary NK cells, calcein-AM imaging (AID 1508625); details: OVCAR3 lysis by primary NK cells, at 5 µM; z-score: measured here: robust Z-score, single-point normalisation;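 further: compound given to NK cells 16 h before adding targets at 1.5 to 1 ratio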

Row | SMILES | z-score | corrected activity, negative = more killing [%]
1 | COc1ccc(NC(=O)C(N)=O)cc1 | -1.62 | -3.82
2 | Cc1ccc(C(=O)O)c(C(=O)Nc2cccnc2)c1 | -0.143 | -0.349
3 | Cc1ccc(C)c(C(=O)COC(=O)CNS(=O)(=O)c2ccccc2)c1 | -0.589 | -1.55
4 | COc1ccc(C2Nc3ccccc3NC3=C2C(=O)CC(c2ccco2)C3)cc1 (stereo not drawn) | -0.853 | -2.08
5 | CCc1ccc(NC(=O)CCNC(=O)Cn2cnc3ccccc3c2=O)cc1 | 0.279 | 0.879
6 | COc1ccc(C(=O)N2CCN(CC=Cc3ccccc3)CC2)cc1 | -0.422 | -1.03
7 | N#Cc1c2c(c(-n3ccnc3)n3c1nc1ccccc13)CCC2 | -0.772 | -2.49
8 | Cc1ccc(C(=O)N2C(=O)C(c3ccccc3)Oc3ccccc32)cc1 (stereo not drawn) | -3.35 | -10.8
9 | CCN(CC)S(=O)(=O)c1ccc(C(=O)Nc2nc(-c3ccccc3)c(C(C)=O)s2)cc1 | -0.984 | -2.77
10 | Cc1ccc(OCCNC2CCCC2)c(C)c1 | 0.0921 | 0.166
11 | CCCSc1nc2c([nH]c3ccccc32)c(=O)n1-c1ccc(F)cc1 | -0.888 | -3.57
12 | O=c1c2cc3c(cc2nc(SCc2cccc(F)c2)n1Cc1ccco1)OCO3 | -0.995 | -3.76
13 | CCOc1ccc(NS(=O)(=O)c2ccc3[nH]cc(C(=O)NCC4CCCO4)c(=O)c3c2)cc1 (stereo not drawn) | -0.527 | -2.15
14 | Cc1ccc(-c2nc3ccccc3c(C(=O)O)c2C)cc1 | -1.18 | -2.28
15 | CC(=O)c1cccc(NC(=O)COc2ccccc2C)c1 | -0.9 | -1.74
16 | COC(=O)c1ccc(COC(=O)c2ccncc2)cc1 | -0.393 | -0.707
17 | CCOC(=O)c1c(N)sc(C(=O)Nc2cc(C)ccc2C)c1C | -1.57 | -5.05
18 | CCC(Oc1ccccc1)C(=O)N1CCC(C(N)=O)CC1 (stereo not drawn) | -1.64 | -2.95
19 | O=C(O)C1CSC(c2cccs2)=N1 (stereo not drawn) | -1.19 | -4.41
20 | Cc1c(Cl)cccc1NC(=O)c1sc2ncn(CC(=O)N3CCOCC3)c(=O)c2c1C | 0.246 | 0.676

Row | SMILES | z-score | corrected activity, negative = more killing [%]
21 | Cc1ccc(C(=O)Nc2ccc(NC(=O)c3ccc(C(C)(C)C)cc3)cc2)cc1[N+](=O)[O-] | -0.888 | -2.5
22 | O=C(Nc1cccc(-c2nc3ccccc3o2)c1)C1CCCCC1 | -0.667 | -2.15
23 | O=C(CSCc1ccccc1F)N1CCc2ccccc21 | -2.65 | -9.83
24 | COC(=O)c1ccc(C)c(NC(=O)c2ccc(C3SCC(=O)N3Cc3ccccc3)cc2)c1 (stereo not drawn) | -2.22 | -5.82
25 | Cc1nc2ccc3nc(NC(=O)c4cc([N+](=O)[O-])ccc4Cl)sc3c2s1 | -0.528 | -2.51
26 | O=C(NN=Cc1ccc[nH]1)C(O)c1ccccc1 (stereo not drawn) | -0.823 | -2.59
27 | CN(C)c1ccc(C=CC=C2SC(=S)N(Cc3ccccc3)C2=O)cc1 | -1.88 | -3.62
28 | COc1c(Cl)cc(Cl)cc1C(=O)n1nc(C)cc1C | -1.06 | -2.7
29 | CC(=O)c1c(C(C)=O)c(C)n(-c2ccc(Cl)c(N)c2)c1C | -2.26 | -6.08
30 | C=CCn1c(-c2ccc3[nH]c(C)c(C)c3c2)n[nH]c1=S | -2.23 | -6.13
31 | COc1ccc(-n2c(=S)[nH]c3cc(C(=O)Nc4cc(C(N)=O)ccc4OC)ccc3c2=O)c(OC)c1 | -1.11 | -3.49
32 | CCOc1ccc2nc(SCC(=O)Nc3ccccc3Oc3ccccc3)sc2c1 | -1.24 | -3.99
33 | COc1ccc2c(c1OC)C(=O)OC2CC(=O)c1ccc(C)cc1 (stereo not drawn) | -1.71 | -8.12
34 | COc1ccc(C(=O)NC23CC4CC(CC(C4)C2)C3)c(OC)c1 | -1.79 | -4.55
35 | CCCn1c(C)nc2c(=O)oc3ccccc3c21 | 0.943 | 3.04
36 | CCOc1ccc(-n2c(SCC(=O)c3ccccc3)nc3c([nH]c4ccccc43)c2=O)cc1 | -2.24 | -9
37 | CC1CCC(NC2CCCc3c2[nH]c2ccc([N+](=O)[O-])cc32)CC1 (stereo not drawn) | 1.7 | 3.89
38 | COC(=O)c1cc(OC)c(OC)cc1NC(=O)c1cc(Cl)ccc1Cl | -0.842 | -1.51
39 | COc1ccccc1CNc1nc(-c2ccc(Br)cc2)nc2ccccc12 | -1.28 | -2.39
